Measurements taken from PubChem BioAssay (EPA / NIEHS).
Inconclusive results are not listed. The source holds several records for some structures; these can differ, active in one and inactive in another. Active and inactive are the calls of the source. How the source made its calls, unless noted: active means hit-call score of the fitted dose curve at least 0.9, where 1 is the maximum; inconclusive means response in the unintended direction; inactive means score below 0.9.

Tests used:
[1] = biological target: rat Serotonin Transporter (SERT), Slc6a4 (gene 25553) (UniProt P31652); assay: NVS_TR_rSERT: NovaScreen (NVS) Transporter Assay for rat Serotonin Transporter (SERT) (AID 2283375)
Procedure, shortened: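 Radioligand binding with competitive displacement on rat forebrain membrane preparations, counted by filtration and scintillation after 1 h. Primary single-point duplicates at 25 uM; active chemicals followed up in concentration-response. DMSO served as baseline.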

[2] = biological target: Norway rat Vesicular Monoamine Transporter (VMAT2), neurotransmitter transporter, Slc18a2 (gene 25549) (UniProt Q01827); assay: NVS_TR_rVMAT2: NovaScreen (NVS) Transporter Assay for Norway rat Vesicular Monoamine Transporter (VMAT2), neurotransmitter transporter (AID 2283376);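 further: actives lower the bound radioligand signal below the DMSO level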
Procedure, shortened: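 Rat forebrain tissue preparation used in a cell-free radioligand binding format; displacement read by filter-based scintillation counting 1 hour after dosing. Primary screen in duplicate at 25 uM, actives then run in concentration series; loss of signal versus DMSO baseline.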

[3] = biological target: Estrogen receptor beta (Homo sapiens) (UniProt Q92731); assay: OT_ER_ERbERb_1440: Odyssey Thera (OT) 24-hour HEK293T Protein-Complementation Assay for Estrogen Receptor-beta/-beta Homodimer (AID 2283380);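 further: fluorescence gain from ER beta LBD homodimer complementation read by laser scanning cytometry; scored as signal increase over DMSO baseline for both agonists and antagonists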
Procedure, shortened: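 HEK293T cells stably expressing human ER-beta LBD (aa 310-547) PCA homodimer pair, dosed 24 h; formaldehyde-fixed, Draq5-stained. Readout: increase in nuclear (agonist) or nuclear plus cytoplasmic (antagonist) fluorescence intensity versus DMSO, gain-of-signal fitting.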

[4] = biological target: Retinoic acid receptor RXR-alpha (Homo sapiens) (UniProt P19793); assay: OT_NURR1_NURR1RXRa_0480: Odyssey Thera (OT) 8-hour HEK293T Protein Complementation Assay for Nurr1/retinoid X receptor (RXR) (AID 2283385)
Procedure, shortened: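 8 h compound exposure, HEK293T; Nurr1/RXRα fragment complementation; fluorescence intensity; positive fitting direction vs DMSO baseline.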

[5] = biological target: Peroxisome proliferator-activated receptor gamma (Homo sapiens) (UniProt P37231); assay: OT_PPARg_PPARgSRC1_0480: Odyssey Thera (OT) 8-hour Protein-Complementation Assay for Peroxisome Proliferator-activated Receptor Gamma / SRC-1 Co-activator (AID 2283387);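 further: nuclear to cytoplasmic split Venus YFP fluorescence ratio reporting PPARg SRC-1 interaction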
Procedure, shortened: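 HEK293T transiently transfected with PPARg and SRC-1 fused to Venus YFP fragments, compounds 8 h at 37C. Fixed, Draq5-stained cells imaged; nuclear/cytoplasmic 488 nm fluorescence ratio over at least 350 cells per image; gain fitted versus DMSO.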

[6] = biological target: Peroxisome proliferator-activated receptor gamma (Homo sapiens) (UniProt P37231); assay: OT_PPARg_PPARgSRC1_1440: Odyssey Thera (OT) 24-hour Protein-Complementation Assay for Peroxisome Proliferator-activated Receptor Gamma/ SRC-1 Co-activator (AID 2283388)
Procedure, shortened: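 Readout is the 488 nm N/C fluorescence ratio from fixed, Draq5-stained HEK293T cells after 24 h compound exposure. Cells carried transiently transfected PPARg and SRC-1 fused to Venus fragments, transfected 48 h before treatment.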

[7] = biological target: Agonist Androgen Response Element (ARE), AR (gene 367) (UniProt P10275); assay: OT_AR_ARELUC_AG_1440: Odyssey Thera (OT) 24-hour CHO-K1 Luciferase Assay for Agonist Androgen Response Element (ARE) (AID 2283379)
Procedure, shortened: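 Seed CHO-K1 cells; dose compounds for 24 h; add D-luciferin plus ATP in PBS; read luminescence. Signal increase relative to vehicle defines agonist activity, with at least 3 replicate wells per sample.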

[8] = biological target: Bile acid receptor (Homo sapiens) (UniProt Q96RI1); assay: OT_FXR_FXRSRC1_0480: Odyssey Thera (OT) 8-hour HEK293T Protein-Complementation Assay for Farnesoid X receptor/SRC-1 Co-activator (AID 2283383)
Procedure, shortened: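 Human kidney HEK293T cells carried FXR/SRC-1 fragment-complementation constructs. Compounds were added and incubated 8 h. Reporter reassembly upon receptor–co-activator interaction was then quantified by fluorescence, with curves fitted in the positive direction relative to DMSO.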

[9] = biological target: Bile acid receptor (Homo sapiens) (UniProt Q96RI1); assay: OT_FXR_FXRSRC1_1440: Odyssey Thera (OT) 24-hour HEK293T Protein-Complementation Assay for Farnesoid X receptor/SRC-1 Co-activator (AID 2283384)
Procedure, shortened: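 Compounds are applied to human kidney HEK293T cells expressing bait and prey fused to reporter protein fragments; after 24 h, reconstituted reporter fluorescence is measured. Activity is fitted as signal gain over DMSO.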

[10] = biological target: Estrogen receptor (Homo sapiens) (UniProt P03372); assay: OT_ERa_GFPERaERE_0120: Odyssey Thera (OT) 2-hour HeLa Transcription Induction Assay for Estrogen Receptor (AID 2283382)
Procedure, shortened: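 HeLa, 384-well, 2 h chemical exposure; GFP reporter induction (ERE), fluorescence microscopy; high content image analysis; positive fitting direction vs DMSO.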

[11] = biological target: Retinoic acid receptor RXR-alpha (Homo sapiens) (UniProt P19793); assay: OT_NURR1_NURR1RXRa_1440: Odyssey Thera (OT) 24-hour HEK293T Protein Complementation Assay for Nurr1/retinoid X receptor (RXR) (AID 2283386)
Procedure, shortened: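 Interaction of Nurr1 with RXRα brings fused reporter fragments together in human HEK293T cells, restoring a functional reporter. Fluorescence intensity is measured 24 h after chemical treatment, and values are analysed in the positive direction against DMSO.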

[12] = CEETOX_H295R_OHPREG: CeeTox H295R High-throughput Steroidogenesis Assay for OH-Pregnenolone (OHPREG) (AID 2283434; active means hit-call score of the fitted dose curve at least 0.9, where 1 is the maximum; inactive means score below 0.9); settings: actives raise or lower the signal
Procedure, shortened: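 Human adrenal H295R cells were prestimulated 48 h with 10 uM forskolin, then exposed 48 h to chemical in 0.1% DMSO. Medium 17alpha-hydroxypregnenolone was quantified by HPLC-MS/MS after MTBE extraction; bidirectional fitting versus DMSO baseline.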

[13] = CEETOX_H295R_11DCORT: CeeTox H295R High-throughput Steroidogenesis Assay for 11-Deoxycortisol (11DCORT) (AID 2283432; active means hit-call score of the fitted dose curve at least 0.9, where 1 is the maximum; inactive means score below 0.9;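 on AC50: 11-deoxycortisol secreted into the medium measured by LC-MS/MS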); settings: actives raise or lower the signal
Procedure, shortened: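 H295R cells prestimulated 48 h with 10 uM forskolin, then exposed 48 h to chemical in 0.1% DMSO. 11-Deoxycortisol in medium quantified by HPLC-MS/MS after MTBE extraction; bidirectional fit versus DMSO. MTT viability read in same wells.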

Measured: AC50

Chain of Estrogen receptor beta (Homo sapiens) (Q92731 whole entry, looked up, the tested form may be a part): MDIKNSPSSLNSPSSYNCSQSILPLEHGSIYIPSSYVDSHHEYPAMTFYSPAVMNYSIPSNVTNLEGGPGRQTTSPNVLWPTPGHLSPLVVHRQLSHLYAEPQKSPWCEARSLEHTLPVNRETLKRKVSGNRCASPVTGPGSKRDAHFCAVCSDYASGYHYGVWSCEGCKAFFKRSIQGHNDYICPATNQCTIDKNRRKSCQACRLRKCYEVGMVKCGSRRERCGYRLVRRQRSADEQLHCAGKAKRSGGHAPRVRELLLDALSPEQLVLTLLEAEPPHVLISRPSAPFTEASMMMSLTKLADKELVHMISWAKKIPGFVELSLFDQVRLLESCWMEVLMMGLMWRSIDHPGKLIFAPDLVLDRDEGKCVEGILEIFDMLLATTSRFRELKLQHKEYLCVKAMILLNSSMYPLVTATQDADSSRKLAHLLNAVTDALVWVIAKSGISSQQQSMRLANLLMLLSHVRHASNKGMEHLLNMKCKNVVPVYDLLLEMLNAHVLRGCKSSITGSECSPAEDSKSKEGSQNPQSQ
Chain of Retinoic acid receptor RXR-alpha (Homo sapiens) (P19793 whole entry, looked up, the tested form may be a part): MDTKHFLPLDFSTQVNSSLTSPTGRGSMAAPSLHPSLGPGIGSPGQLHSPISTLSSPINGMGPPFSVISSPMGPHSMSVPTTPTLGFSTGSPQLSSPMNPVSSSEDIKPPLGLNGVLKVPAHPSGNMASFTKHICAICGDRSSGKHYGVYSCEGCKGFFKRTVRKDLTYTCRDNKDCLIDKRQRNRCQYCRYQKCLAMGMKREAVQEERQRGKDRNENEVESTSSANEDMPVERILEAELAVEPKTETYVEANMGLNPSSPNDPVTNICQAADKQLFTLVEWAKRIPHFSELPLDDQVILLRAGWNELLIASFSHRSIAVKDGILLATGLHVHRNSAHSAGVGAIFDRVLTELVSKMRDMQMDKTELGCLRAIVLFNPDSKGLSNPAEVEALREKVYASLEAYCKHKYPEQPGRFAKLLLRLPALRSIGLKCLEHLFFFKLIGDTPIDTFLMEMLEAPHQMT
Chain of Peroxisome proliferator-activated receptor gamma (Homo sapiens) (P37231 whole entry, looked up, the tested form may be a part): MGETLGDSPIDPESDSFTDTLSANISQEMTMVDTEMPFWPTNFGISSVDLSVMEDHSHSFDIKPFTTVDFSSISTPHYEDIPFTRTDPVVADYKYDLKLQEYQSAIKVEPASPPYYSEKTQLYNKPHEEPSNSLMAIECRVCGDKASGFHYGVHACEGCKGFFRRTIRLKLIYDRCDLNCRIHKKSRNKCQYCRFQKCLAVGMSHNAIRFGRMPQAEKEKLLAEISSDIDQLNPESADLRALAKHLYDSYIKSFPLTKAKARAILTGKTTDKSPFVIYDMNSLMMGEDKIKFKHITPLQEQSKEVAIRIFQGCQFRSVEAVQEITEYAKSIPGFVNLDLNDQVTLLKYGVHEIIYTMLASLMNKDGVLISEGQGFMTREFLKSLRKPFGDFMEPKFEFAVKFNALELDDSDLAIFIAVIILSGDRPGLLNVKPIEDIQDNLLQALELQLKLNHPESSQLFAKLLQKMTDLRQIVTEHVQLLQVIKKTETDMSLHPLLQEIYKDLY
Chain of Bile acid receptor (Homo sapiens) (Q96RI1 whole entry, looked up, the tested form may be a part): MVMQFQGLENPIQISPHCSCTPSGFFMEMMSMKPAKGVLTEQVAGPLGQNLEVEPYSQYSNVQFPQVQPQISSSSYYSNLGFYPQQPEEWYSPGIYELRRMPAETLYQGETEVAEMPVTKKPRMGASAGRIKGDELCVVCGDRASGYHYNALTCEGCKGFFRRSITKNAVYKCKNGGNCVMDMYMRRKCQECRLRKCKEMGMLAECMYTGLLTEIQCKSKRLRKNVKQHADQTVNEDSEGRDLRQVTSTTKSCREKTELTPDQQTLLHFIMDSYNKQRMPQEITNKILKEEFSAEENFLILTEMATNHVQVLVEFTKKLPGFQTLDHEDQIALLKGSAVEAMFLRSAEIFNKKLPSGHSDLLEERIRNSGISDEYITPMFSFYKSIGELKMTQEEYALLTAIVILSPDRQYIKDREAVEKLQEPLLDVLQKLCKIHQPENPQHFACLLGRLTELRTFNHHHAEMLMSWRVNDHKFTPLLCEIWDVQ
Chain of Estrogen receptor (Homo sapiens) (P03372 whole entry, looked up): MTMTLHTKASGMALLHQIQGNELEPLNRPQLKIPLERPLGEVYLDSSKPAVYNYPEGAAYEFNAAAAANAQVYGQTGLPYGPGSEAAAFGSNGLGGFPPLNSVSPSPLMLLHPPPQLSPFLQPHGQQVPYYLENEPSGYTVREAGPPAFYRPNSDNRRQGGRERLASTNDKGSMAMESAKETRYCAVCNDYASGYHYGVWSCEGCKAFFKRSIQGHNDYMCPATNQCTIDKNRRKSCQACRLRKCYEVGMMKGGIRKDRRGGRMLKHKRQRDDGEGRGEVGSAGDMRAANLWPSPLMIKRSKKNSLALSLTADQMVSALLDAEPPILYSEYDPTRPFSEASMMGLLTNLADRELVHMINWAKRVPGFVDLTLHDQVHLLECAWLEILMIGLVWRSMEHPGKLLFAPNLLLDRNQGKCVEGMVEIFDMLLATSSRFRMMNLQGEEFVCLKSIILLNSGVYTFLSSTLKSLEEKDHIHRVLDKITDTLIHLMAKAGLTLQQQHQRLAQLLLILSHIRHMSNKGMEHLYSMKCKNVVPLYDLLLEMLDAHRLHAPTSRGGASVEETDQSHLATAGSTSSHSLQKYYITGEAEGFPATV
Chain of Agonist Androgen Response Element (ARE), AR (gene 367) (P10275 whole entry, looked up): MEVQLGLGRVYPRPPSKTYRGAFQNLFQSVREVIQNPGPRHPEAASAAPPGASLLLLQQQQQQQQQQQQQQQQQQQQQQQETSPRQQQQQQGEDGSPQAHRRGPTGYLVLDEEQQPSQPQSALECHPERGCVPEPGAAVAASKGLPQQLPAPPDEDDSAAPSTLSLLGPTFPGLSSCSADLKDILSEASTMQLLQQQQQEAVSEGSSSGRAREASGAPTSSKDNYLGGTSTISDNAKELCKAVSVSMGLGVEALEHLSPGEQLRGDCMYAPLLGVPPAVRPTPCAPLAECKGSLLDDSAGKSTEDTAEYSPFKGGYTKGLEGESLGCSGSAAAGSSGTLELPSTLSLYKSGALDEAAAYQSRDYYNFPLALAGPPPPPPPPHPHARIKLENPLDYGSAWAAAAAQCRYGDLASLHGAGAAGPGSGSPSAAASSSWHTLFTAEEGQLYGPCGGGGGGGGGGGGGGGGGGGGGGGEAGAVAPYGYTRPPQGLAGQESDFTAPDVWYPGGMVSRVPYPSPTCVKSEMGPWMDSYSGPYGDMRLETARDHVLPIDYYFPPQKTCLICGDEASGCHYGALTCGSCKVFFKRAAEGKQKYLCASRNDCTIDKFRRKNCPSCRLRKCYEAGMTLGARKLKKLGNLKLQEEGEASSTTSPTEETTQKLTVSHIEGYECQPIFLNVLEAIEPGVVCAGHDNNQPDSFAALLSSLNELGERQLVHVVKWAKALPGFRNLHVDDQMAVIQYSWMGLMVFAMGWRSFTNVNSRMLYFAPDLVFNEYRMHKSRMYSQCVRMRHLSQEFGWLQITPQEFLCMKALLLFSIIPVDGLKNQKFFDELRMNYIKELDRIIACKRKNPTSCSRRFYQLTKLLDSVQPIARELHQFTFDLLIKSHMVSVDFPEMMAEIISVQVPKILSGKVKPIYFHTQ
Chain of Norway rat Vesicular Monoamine Transporter (VMAT2), neurotransmitter transporter, Slc18a2 (gene 25549) (Q01827 whole entry, looked up): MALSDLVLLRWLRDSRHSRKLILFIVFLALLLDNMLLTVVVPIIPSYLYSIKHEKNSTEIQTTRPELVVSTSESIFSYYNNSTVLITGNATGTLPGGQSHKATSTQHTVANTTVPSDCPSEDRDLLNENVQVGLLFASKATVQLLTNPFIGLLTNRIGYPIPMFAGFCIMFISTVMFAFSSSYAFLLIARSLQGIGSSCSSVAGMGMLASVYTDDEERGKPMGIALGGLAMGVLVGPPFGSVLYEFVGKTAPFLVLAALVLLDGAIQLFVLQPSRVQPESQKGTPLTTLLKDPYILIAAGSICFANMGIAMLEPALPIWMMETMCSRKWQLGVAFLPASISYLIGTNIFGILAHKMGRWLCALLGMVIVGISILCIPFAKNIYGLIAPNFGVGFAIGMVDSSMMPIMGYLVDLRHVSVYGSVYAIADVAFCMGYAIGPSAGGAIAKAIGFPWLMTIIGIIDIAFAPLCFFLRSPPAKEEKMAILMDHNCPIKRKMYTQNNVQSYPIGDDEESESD
Chain of rat Serotonin Transporter (SERT), Slc6a4 (gene 25553) (P31652 whole entry, looked up): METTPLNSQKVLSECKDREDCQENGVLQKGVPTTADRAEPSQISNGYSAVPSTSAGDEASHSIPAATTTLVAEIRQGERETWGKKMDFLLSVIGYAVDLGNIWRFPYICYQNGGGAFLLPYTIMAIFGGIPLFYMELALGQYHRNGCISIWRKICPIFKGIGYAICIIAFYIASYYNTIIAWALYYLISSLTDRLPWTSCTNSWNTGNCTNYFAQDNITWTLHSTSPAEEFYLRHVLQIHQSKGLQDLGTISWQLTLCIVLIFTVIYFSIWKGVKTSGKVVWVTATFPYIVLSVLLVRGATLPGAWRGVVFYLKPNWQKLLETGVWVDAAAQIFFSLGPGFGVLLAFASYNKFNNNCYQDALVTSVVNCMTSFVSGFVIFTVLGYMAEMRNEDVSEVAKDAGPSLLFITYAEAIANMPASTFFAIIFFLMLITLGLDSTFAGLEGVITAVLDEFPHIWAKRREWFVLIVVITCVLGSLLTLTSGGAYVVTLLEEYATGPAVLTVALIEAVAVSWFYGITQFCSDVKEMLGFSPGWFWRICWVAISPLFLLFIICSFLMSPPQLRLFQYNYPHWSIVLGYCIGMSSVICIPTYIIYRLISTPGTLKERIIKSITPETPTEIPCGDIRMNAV

COC(=O)c1ccccc1N
inactive: [1] | [2] | [3] | [4] | [5] | [6]

COC(=O)Nc1nc2ccccc2[nH]1
inactive: [7] | [3] | [5] | [6]

Cc1ccc(N)cc1
inactive: [5] | [6]

Clc1ccc(C(c2ccc(Cl)cc2)C(Cl)(Cl)Cl)cc1
active: [3] 29.1 µM | [8] 11.2 µM
inactive: [9] | [5] | [6]

CCC12COCN1COC2
inactive: [10] | [4] | [11] | [5] | [6]

N#CC(Br)(Br)C(N)=O
inactive: [4] | [11] | [5] | [6] | [12]

[As]#[In]
inactive: [3] | [4] | [11] | [12]

Clc1ccccc1Cl
inactive: [8] | [9] | [11] | [5] | [6]
active: [3] 7.71 µM

Cc1ccc(N=C=O)cc1N=C=O
inactive: [4] | [11] | [5] | [6] | [13] | [12]

c1ccc(C2CO2)cc1 (stereo not given)
inactive: [5] | [6]

O=C(O)C1C2CCC(O2)C1C(=O)O (stereo not given)
active: [11] 32 µM
inactive: [11]

C1=Cc2cccc3cccc1c23
inactive: [4] | [11] | [5] | [6]

Oc1ccc2ccc3cccc4ccc1c2c34
inactive: [4]
active: [3] 12 µM | [13] 18.8 µM | [12] 25 µM

c1ccc2c(c1)oc1ccccc12
inactive: [3] | [4]

c1ccc2c(c1)-c1cccc3cccc-2c13
active: [3] 50 µM | [12] 14 µM
inactive: [5] | [6]

CCN(CC)N=O
inactive: [8] | [9] | [11] | [5] | [6]

Oc1ccccc1Cl
inactive: [4] | [11] | [5] | [6]

Clc1ccc(Cl)c(Cl)c1
inactive: [3] | [4] | [11] | [5] | [6]

CC(O)CCO (stereo not given)
inactive: [3] | [4] | [5] | [6]

CCCCC(CC)COC(=O)c1ccc(C(=O)OCC(CC)CCCC)c(C(=O)OCC(CC)CCCC)c1 (stereo not given)
inactive: [5] | [6]

ClCCOCCCl
inactive: [3] | [8] | [9] | [5] | [6]

Brc1ccc(Oc2ccccc2)cc1
inactive: [10] | [4] | [11] | [5] | [6]

c1ccc(NNc2ccccc2)cc1
inactive: [3] | [8] | [9] | [13] | [12]

CN(C)C(=O)Nc1ccc(Cl)cc1
active: [9] 66.9 µM
inactive: [3] | [8] | [11] | [5] | [6]

CCOc1cccc(C2(N3CCN(c4ccccc4)CC3)CCC(C)CC2)c1 (stereo not given)
active: [12] 81.7 µM
inactive: [10] | [5] | [6] | [13]

COc1cc(C=O)cc2c1[C@H](COC(N)=O)[C@]1(OC(C)=O)ON2C[C@H]2[C@@H]1N2C(C)=O
inactive: [10] | [5] | [6]

Nc1cc(Cl)cc(C(=O)O)c1Cl
inactive: [3] | [5] | [6]

Clc1ccc(C(c2ccc(Cl)cc2)C(Cl)Cl)cc1
active: [10] 12 µM | [11] 80.9 µM
inactive: [5] | [6]

OCCCl
inactive: [3] | [8] | [5] | [6]

CCN(CC)CCO
inactive: [3] | [11] | [5] | [6]
